Active and inactive are the calls of the source.
Key:
Albumin (Bos taurus) = Albumin (Bos taurus) (UniProt P02769); test: bovine serum albumin binders on microarray, profiling panel, artefact control for SMM control protein annotation, biochemical, small-molecule microarray, Alexa647 label, 635/667 nm fluorescence (AID 1118); conditions: BSA-A647 binding, fluorescence 635 nm, higher = more signal;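 note: score merges 667 nm emission intensity and signal-to-noise per printed compound spot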
[1] = small-molecule microarray binders of probe aXIP, primary screen, biochemical, NeuroSMM set, 635/667 nm fluorescence (AID 1119); conditions: higher = more signal, called active from +8 up or from −8 down;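 note: probe is the protein aXip251-270 applied at 1 µg/mL to compound-printed slides; binding of probe to printed compounds measured as 667 nm fluorescence plus signal to noise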
[2] = small-molecule binders of probe aNOTCH3, primary screen, biochemical, small-molecule microarray, 635/667 nm fluorescence (AID 1120); conditions: higher = more signal;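 note: probe is a biotin-tagged antibody raised against NOTCH3 rather than NOTCH3 protein; score merges spot fluorescence near 667 nm with spot signal to noise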
[3] = small-molecule binders of probe aNOTCH2, primary screen, biochemical, small-molecule microarray, 635/667 nm fluorescence (AID 1121); conditions: higher = more signal;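 note: score merges feature fluorescence read at 667 nm with its signal to noise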
[4] = molecular target: Carbonic anhydrase 2 (Homo sapiens) (UniProt P00918); test: CAII small-molecule binders, profiling panel, biochemical, small-molecule microarray, Alexa647-labelled CAII (AID 1122); conditions: CAII-A647 binding fluorescence, higher = more signal
[5] = COS7 lysate on small-molecule microarray, probe aHis, 635 nm (AID 1123); conditions: COS7 cell lysate, fluorescence, higher = more signal;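 note: z-score combines 667nm fluorescence intensity with signal-to-noise per printed compound spot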
[6] = compound binding in COS7 lysate, probe aLAP1, primary screen, cell lysate, small-molecule microarray (AID 1124); conditions: probe aLAP1, fluorescence, higher = more signal;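 note: lysate comes from COS7 cells expressing LAP1 and is applied at 0.3 µg/mL; score merges spot fluorescence near 667 nm with signal-to-noise over triplicate slides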
Sam68 (KHDRBS1) = test: Sam68 small-molecule binders, primary screen, biochemical, small-molecule microarray, 635 nm fluorescence (AID 1125); conditions: small-molecule microarray binding, higher = more signal;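 note: score merges 667 nm channel intensity with signal to noise over triplicate slides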
[7] = system: Chordin-like protein 2 (CHRDL2); test: CHRDL2 small-molecule binders, primary screen, biochemical, small-molecule microarray, 635 nm fluorescence (AID 1126); conditions: small-molecule microarray binding, fluorescence 635 nm; higher = more signal;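 note: printed compound slides probed with Chrdl2 protein at 4 µg/mL for 1 h at 4 C; score merges 667 nm emission intensity with signal to noise over three replicate slides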
[8] = molecular target: Concanavalin-A (Canavalia ensiformis) (UniProt P02866); test: ConA small-molecule binders, primary screen, artefact control for SMM control protein annotation, biochemical, small-molecule microarray, Alexa647 label, 635 nm (AID 1127); conditions: ConA-A647 binding fluorescence, higher = more signal;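 note: z combines 667 nm emission intensity with signal-to-noise across three replicate slides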
Sequence of Concanavalin-A (Canavalia ensiformis) (P02866 whole entry, looked up): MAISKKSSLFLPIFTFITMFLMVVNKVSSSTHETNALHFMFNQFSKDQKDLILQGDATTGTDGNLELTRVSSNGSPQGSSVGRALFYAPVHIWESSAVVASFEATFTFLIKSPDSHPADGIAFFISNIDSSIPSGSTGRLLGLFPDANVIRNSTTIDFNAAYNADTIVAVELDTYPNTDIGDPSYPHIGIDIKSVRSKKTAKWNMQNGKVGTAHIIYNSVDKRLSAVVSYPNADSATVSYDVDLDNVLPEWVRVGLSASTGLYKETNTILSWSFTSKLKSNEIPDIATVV

Sequence of Albumin (Bos taurus) (P02769 whole entry, looked up): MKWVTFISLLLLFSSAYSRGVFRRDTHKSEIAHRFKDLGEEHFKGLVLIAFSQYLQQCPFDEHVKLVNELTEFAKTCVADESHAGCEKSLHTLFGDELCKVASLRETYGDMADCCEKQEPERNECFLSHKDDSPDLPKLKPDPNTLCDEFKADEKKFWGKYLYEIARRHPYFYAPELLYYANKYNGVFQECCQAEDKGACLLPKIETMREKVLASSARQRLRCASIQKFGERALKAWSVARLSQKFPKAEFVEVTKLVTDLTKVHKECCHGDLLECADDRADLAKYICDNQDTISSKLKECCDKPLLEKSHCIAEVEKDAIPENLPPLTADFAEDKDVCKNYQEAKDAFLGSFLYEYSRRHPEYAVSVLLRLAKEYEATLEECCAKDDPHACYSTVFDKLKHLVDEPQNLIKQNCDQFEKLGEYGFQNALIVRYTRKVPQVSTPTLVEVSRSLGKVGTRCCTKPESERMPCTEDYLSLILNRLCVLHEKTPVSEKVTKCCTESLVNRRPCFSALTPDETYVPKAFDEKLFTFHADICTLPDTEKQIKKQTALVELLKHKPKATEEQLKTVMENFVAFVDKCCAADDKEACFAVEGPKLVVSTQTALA

SMILES | composite z-score (Albumin (Bos taurus)) | composite Z-score [1] | composite z-score [2] | composite z-score [3] | composite z-score [4] | composite z-score [5] | composite z-score [6] | composite z-score (Sam68 (KHDRBS1)) | composite z-score [7] | composite z-score [8]
CCCC=C(CCC)[C@@H](NC(=O)CCc1ccccc1)c1ccc(C(F)(F)F)cc1 | 0.964 | -0.1 (inactive) | 0.265 | -0.0095 | 0.58 | 2.82 | 0.0364 | 1.27 | -0.153 | 1.1
COCCOC(=O)N1C(=O)[C@@]2(c3cc(C#CCNC(N)=O)ccc31)[C@H](c1ccc(OCCO)cc1)N1[C@H](c3ccccc3)[C@H](c3ccccc3)OC(=O)[C@H]1[C@@H]2C(=O)NC[C@H](O)c1ccccc1 | 0.633 | -0.524 (inactive) | 0.206 | -0.013 | 0.225 | 0.0755 | 0.442 | 1.29 | 0.84 | 1.14
C=C(/C(=C/C[C@@H](OC(=O)c1ccncc1)c1cccc(OCCO)c1)c1cnc2ccccc2c1)C(C)C | 0.701 | 0.414 (inactive) | 0.178 | -0.0689 | 0.976 | 1.69 | 1.38 | 1.21 | 1.24 | 1.2
COc1cc(NN2C(C(O)C3CCCCC3)C=CC3C(=O)N(c4ccccc4)C(=O)C32)cc(OC)c1OC (stereo not given) | 1.07 | 1.13 (inactive) | 0.0205 | 0.0888 | 0.712 | 2.65 | 0.605 | 1.3 | -1.5 | 1.11
C=C/C=C/[C@@H]1C(=C)CN([C@@H](Cc2ccccc2)C(=O)OC)[C@H]1[C@@H](O)Cc1ccccc1 | 0.0797 | 0.3 (inactive) | -0.0343 | -0.115 | 0.311 | 1.07 | 0.137 | 1.09 | 0.177 | 0.861
Cc1ccc(S[C@]2(C(=O)NC(C)C)CC(=O)N(Cc3ccccc3Cl)[C@@H]2c2ccc(CO)cc2)cc1 | 0.29 | 0.0728 (inactive) | -0.294 | -0.146 | 0.717 | 0.634 | 0.542 | -1.21 | -1.85 | -0.744
COCCOC(=O)N1C(=O)[C@@]2(c3cc(C#CCCO)ccc31)[C@H](c1ccccc1OCCO)N1[C@H](c3ccccc3)[C@H](c3ccccc3)OC(=O)[C@H]1[C@@H]2C(=O)N1CCCCCCC1 | 0.86 | 0.358 (inactive) | 1.39 | 0.333 | 0.761 | 3.2 | 0.796 | 1.29 | 1.05 | 1.11
[N-]=[N+]=Nc1ccccc1C[C@]1(C(=O)O)N=C(c2ccc(OCCCO)cc2)O[C@H]1c1ccccc1 | 0.784 | 0.0778 (inactive) | -0.0316 | -0.121 | 0.601 | 2.58 | 0.266 | 0.822 | -1.09 | 0.552
O=C1OCCC=C[C@H]2OC34C=CCN(c5ccc(Cl)cc5)C(=O)[C@H]3N(CCCCCCO)C(=O)[C@@H]4C12 (stereo not given in full) | -0.418 | 0.318 (inactive) | -0.122 | -0.218 | 0.802 | -0.328 | -0.256 | -0.156 | -1.16 | -0.941
CC1CC/C=C\[C@H]2OC34C=CCN(CCN5CCOCC5)C(=O)[C@H]3N(C(C)CO)C(=O)[C@@H]4C2C(=O)O1 (stereo not given in full) | -0.712 | 0.117 (inactive) | -0.129 | -0.0741 | 0.738 | 1.57 | -0.221 | 0.19 | -0.231 | -0.371
Cc1ccc(S[C@]2(C(=O)NC(C)C)CC(=O)N(C(C)C)[C@@H]2c2ccc(CO)cc2I)cc1 | 0.41 | -0.283 (inactive) | -0.0647 | -0.0686 | 0.326 | 1.32 | 0.366 | 1.12 | -0.598 | -0.0097
C=CCN1C(=O)[C@]2(O[C@H](CCO)[C@@H]([Si](C)(C)c3ccc(OC)cc3)[C@@H]2C)c2cc(NC(=O)c3ccc(OC)cc3)ccc21 | -0.296 | 0.0866 (inactive) | -0.0017 | -0.108 | 0.216 | 0.13 | 0.0305 | 1.04 | 0.878 | 0.689
CCOC(=O)C1=C[C@@H](c2ccccc2)N(S(=O)(=O)c2ccc(C)cc2)[C@H]1c1ccccc1 | 0.612 | 0.185 (inactive) | 0.0636 | -0.022 | 0.0593 | -0.136 | 0.326 | 0.582 | 0.512 | 0.759
COc1ccc(C(O)C2C=CC3C(=O)N(c4ccccc4)C(=O)C3N2Nc2ccc(C(C)C)cc2)c2ccccc12 (stereo not given) | 0.916 | 0.0396 (inactive) | 0.378 | 0.186 | 0.725 | 2.84 | 0.284 | 1.31 | -0.118 | 1.12
C[C@]1(C(=O)NCCN2CCOCC2)c2ccccc2C(=O)N(Cc2cc(F)cc(C(F)(F)F)c2)[C@H]1c1ccc(CO)cc1 | 0.0744 | 0.0652 (inactive) | -0.159 | -0.0928 | 0.773 | 2.18 | 0.535 | 0.692 | -0.841 | 0.828
Cc1ccccc1C(O)C1C=CC2C(=O)N(c3ccccc3)C(=O)C2N1Nc1ccc([N+](=O)[O-])cc1 (stereo not given) | 0.84 | 1.19 (inactive) | 0.116 | -0.0796 | 0.684 | 2.73 | 1.03 | 1.3 | -0.051 | 1.14
COCC(=C=CC[C@H](O)c1cccc(OCCO)c1)C[C@H](O)COCc1ccccc1 | 0.484 | -0.141 (inactive) | 0.187 | 0.104 | 0.742 | 2.13 | 0.66 | 0.938 | -0.227 | -0.564

SMILES | composite z-score (Albumin (Bos taurus)) | composite Z-score [1] | composite z-score [2] | composite z-score [3] | composite z-score [4] | composite z-score [5] | composite z-score [6] | composite z-score (Sam68 (KHDRBS1)) | composite z-score [7] | composite z-score [8]
O=C1O[C@H](c2ccccc2)[C@H](c2ccccc2)N2[C@H]1[C@@H](C(=O)N1CCCCCCC1)[C@]1(C(=O)Nc3ccc(C#CC4(O)CCCCCC4)cc31)[C@H]2c1ccc(O)cc1 | -0.0339 | 5.24 (inactive) | 1.77 | 0.956 | 0.705 | 3.64 | 1.42 | 1.29 | 1.39 | 1.07
CN(C)CCCCNC(=O)[C@H]1C[C@H]2C(=O)N[C@@H](CCCC[N+](C)(C)C)C(=O)N2[C@H]1c1ccc(O)cc1 | -0.165 | 0.261 (inactive) | -0.208 | 0.2 | 0.716 | -0.287 | 0.106 | -0.863 | -0.187 | 0.343
COC(=O)[C@@]1(Cc2ccccc2)[C@H]2c3cc(C(=O)N4CCCC4)n(CCSCCO)c3C[C@H]2CN1C(=O)c1ccccc1 | 1.05 | -0.176 (inactive) | 0.543 | 0.187 | 0.841 | 3.57 | 1.22 | 1.12 | -0.997 | 0.554
COC(=O)[C@@]1(Cc2ccc(OC)cc2)[C@H]2c3cc(C(=O)N4CCCC4)n(Cc4ccc(OC(F)(F)F)cc4)c3C[C@H]2CN1C(=O)c1ccccc1 | 0.943 | 0.308 (inactive) | 0.142 | 0.194 | -0.0687 | -0.0543 | -0.347 | -0.582 | -0.818 | 1.01
CN1C(=O)C2C=CC(C(O)c3ccc(I)cc3)N(Nc3ccccc3)C2C1=O (stereo not given) | 0.939 | 0.412 (inactive) | 0.323 | -0.0389 | 0.547 | 1.91 | 0.595 | 1.14 | 0.569 | 1.15
O=C1C2C=CC(C(O)C=Cc3ccc([N+](=O)[O-])cc3)N(Nc3ccccc3)C2C(=O)N1c1ccccc1 (stereo not given) | 0.859 | 0.075 (inactive) | 0.346 | 0.0167 | 0.713 | 2.05 | 0.276 | 1.24 | -0.0982 | 1.1
COc1ccc([Si](C)(C)[C@@H]2[C@@H](CCn3cc([C@H](O)c4ccccc4)nn3)O[C@]3(C(=O)N(c4ccccc4)c4ccccc43)[C@H]2C)cc1 | -0.591 | -0.424 (inactive) | -0.145 | -0.131 | 0.0028 | 0.233 | -0.232 | 0.548 | -0.063 | 0.503
O=C1C[C@@](C(=O)NCc2ccccc2)(c2ccc([N+](=O)[O-])cc2)[C@@H](c2ccc(CO)cc2I)N1CC12CC3CC(CC(C3)C1)C2 | 0.59 | -0.0102 (inactive) | -0.223 | -0.14 | 0.721 | 2.25 | 0.0884 | 1.21 | 0.542 | 0.999
[N-]=[N+]=Nc1ccccc1C[C@@]1(C(=O)O)N=C(c2ccc(OCCCO)cc2)O[C@@H]1c1ccccc1N=[N+]=[N-] | 0.612 | 0.95 (inactive) | 0.126 | 0.13 | 0.457 | 2.49 | 1.66 | 1.3 | -0.91 | 1.15
COCCOC(=O)N1C(=O)[C@@]2(c3cc(C#CC4(O)CCCCCC4)ccc31)[C@H](C(=O)N1CCN(c3ncccn3)CC1)[C@H]1C(=O)O[C@H](c3ccccc3)[C@H](c3ccccc3)N1[C@@H]2c1ccccc1OCCO | -0.22 | 0.572 (inactive) | 0.22 | -0.0826 | 0.384 | 0.506 | -0.176 | 1.26 | 0.902 | 1.13
O=C(O)[C@@H]1C[C@@H]2C(=O)N3CCC[C@H]3C(=O)N2[C@@H]1c1cccc(OCCO)c1 | 0.778 | 2.44 (inactive) | 1.56 | 1.07 | 0.849 | 4.04 | 1.04 | 1.33 | 1.11 | 1.24
CCCCC(=C=CC[C@H](O)c1ccc(OCCO)cc1)C[C@H](O)c1cc(Cl)cc(Cl)c1O | 0.377 | 0.671 (inactive) | -0.0178 | -0.133 | 0.456 | 0.271 | 0.163 | 0.805 | 0.44 | 0.72
CCOC(=O)C1=CCC(c2ccco2)N(S(=O)(=O)c2ccc(C)cc2)C1 (stereo not given) | 0.769 | 0.204 (inactive) | 0.196 | 0.0006 | 0.581 | 1.48 | 0.509 | 1.22 | 0.388 | 0.956
C=CCN1C(=O)[C@]2(O[C@H](CCO)[C@@H]([Si](C)(C)c3ccc(OC)cc3)[C@@H]2C)c2cc(N3C(=O)COc4ccccc43)ccc21 | 0.427 | 0.0421 (inactive) | 0.0039 | -0.175 | 0.418 | 0.751 | 0.78 | 0.804 | -0.153 | 0.919
COc1ccc([Si](C)(C)[C@@H]2[C@@H](CC(=O)N3Cc4ccccc4C[C@H]3CO)O[C@]3(C(=O)N(c4ccccc4)c4ccccc43)[C@H]2C)cc1 | -0.104 | 8.06 (active) | 0.146 | 0.0018 | 0.429 | 1.21 | 0.339 | 1.3 | 0.943 | 0.869
CN(C)CCCNC(=O)[C@@H]1c2ccccc2C(=O)N(C2CCCCC2)[C@H]1c1ccc(CO)cc1 | -0.706 | 0.245 (inactive) | 0.303 | -0.0891 | 0.672 | 1.38 | 0.337 | 1.29 | 1.06 | 1.08
